Compound activity: PubChem, National Center for Advancing Translational Sciences (NCATS)
GoLoco inh red: blocks human Gai1 binding to RGS12 GoLoco peptide, red readout. P63096. Gai1:RGS12 GoLoco peptide FP, rhodamine, 10 min. Potency, µM (series often up to 61.6 µM), hits mostly inhibitors. actives 0.44% (n = 230,000); active means well fitted inhibition curve with a large enough effect, not every such curve was filed as active; inactive means no such curve, though single readings can be large or run the other way; further: nearly all actives have a fitted effect of over 30% in size
Target sequence (P63096 whole entry, looked up): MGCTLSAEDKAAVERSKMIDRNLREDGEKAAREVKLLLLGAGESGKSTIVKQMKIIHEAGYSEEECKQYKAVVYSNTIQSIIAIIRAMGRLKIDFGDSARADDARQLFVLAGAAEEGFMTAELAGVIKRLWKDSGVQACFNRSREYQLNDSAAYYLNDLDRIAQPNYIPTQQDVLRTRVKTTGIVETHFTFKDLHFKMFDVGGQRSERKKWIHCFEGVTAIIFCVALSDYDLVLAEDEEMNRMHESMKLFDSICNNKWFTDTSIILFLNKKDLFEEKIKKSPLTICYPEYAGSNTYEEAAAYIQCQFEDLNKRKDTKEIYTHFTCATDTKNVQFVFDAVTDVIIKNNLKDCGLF
HttQ103 aggreg: inhibitors of mutant huntingtin aggregate formation in PC12 cells; PC12 HttQ103-GFP aggregates, Acumen cytometry, 40 h; Potency, µM (top dose mostly 46.1 µM), hits mostly inhibitors; actives 1.1% (n = 220,000); AID 1688; active means well fitted curve in the direction sought with a large enough effect; inconclusive means small, poorly fitted or top-dose-only effect, or another doubt; inactive means no such curve, though single readings can be large; an effect the other way counts as inactive or inconclusive; further: nearly all actives have a fitted effect of over 60% in size
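PC12 cells stably carrying ecdysone-inducible HTT exon 1 Q103–GFP were induced with tebufenozide (100 nM final) and treated with library compounds in titration. GFP aggregates in lysates were counted by laser scanning cytometry.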
ALDH1A1 inh: ALDH1A1 (human) enzyme inhibition; Potency, µM (series often up to 75.3 µM), actives largely listed as inhibitors; Purified ALDH1A1, NADH fluorescence, propionaldehyde substrate; AID 1030; actives 7.3% (n = 220,000)
PNC assembly inh: inhibitors of perinucleolar compartment assembly; PC3M PTB-GFP, PNC prevalence imaging, 16 h; stronger effect = lower value; activity change (PNC), negative = inhibition, % at 10 µM; actives 3.1% (n = 140,000); AID 2417;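 active means readout at or below -70, meaning at least 70% loss of cells showing the perinucleolar compartment, a nuclear body marking cancer cells; inconclusive means readout between -30 and a set limit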
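Compounds are pinned in duplicate onto adhered PC3M cells stably expressing GFP-tagged PTB and incubated 16 h at 37 C. Cells are then fixed, nuclei stained with Hoechst, and PNC-positive cells counted.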
HTT ATP protect: protects HTT-Q103 PC12 cells, measured by ATP. PC12 HTT-Q103 induced, cytoprotection, ATP luminescence, 40 h. Potency, µM (series often up to 56.4 µM), actives largely listed as activators. actives 0.14% (n = 230,000); active means well fitted curve in the direction sought with a large enough effect; inconclusive means small, poorly fitted or top-dose-only effect, or another doubt; inactive means no such curve, though single readings can be large; an effect the other way counts as inactive or inconclusive; further: nearly all actives have a fitted effect of over 45% in size
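Compounds added alongside 100 nM tebufenozide, which induces toxic Q103 huntingtin exon 1-GFP in stable PC12 cells; surviving cells quantified by luminescent ATP measurement. Medium: phenol red-free DMEM, 5% equine and 5% calf serum.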
HPGD block: inhibitors of human 15-hydroxyprostaglandin dehydrogenase (HPGD). P15428. purified HPGD, NADH fluorescence kinetic, PGE2 substrate. Potency, µM, hits mostly inhibitors. actives 4.3% (n = 150,000). AID 894
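NADH formation kinetics: reaction with 30 uM PGE2 and 1 mM NAD+ (final), 20 nM enzyme, Tris-HCl pH 8 with Tween 20, after 15 min compound preincubation at room temperature. Fluorescence change, last versus first of five reads.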
Numbers stand for hits; 0 = inactive; ? = inconclusive; - = no result shown; ! = a repeat was not active; [ ] = remark or other dose. Sampled rows, rich in hits. Any-hit rate of the full collection: about 11%. Unless noted, the call rests on the fitted dose curve; in most records, active means well fitted inhibition curve with a large enough effect (not every such curve was filed as active); inconclusive means small, poorly fitted or top-dose-only effect, or another doubt; inactive means no such curve, though single readings can be large or run the other way.

SMILES	GoLoco inh red	HttQ103 aggreg	ALDH1A1 inh	PNC assembly inh	HTT ATP protect	HPGD block
O=C(CSc1cccs1)Nc1ccc2ccccc2c1	0	0	?	0	0	28.2µM
CCN1CCN(C(=S)NCCc2ccccc2)CC1	0	0	0	0	0	0
CC1(C2CC2)NC(=O)N(CC(=O)Nc2ccccc2-c2ccccc2)C1=O (stereo not given)	0	0	18µM	-	0	-
CCCC/C=C/C(NC(=O)c1cccs1)c1ccccc1 (stereo not given)	0	-	?	-	0	0
CCOc1ccccc1OCC(=O)Nc1ccc(S(=O)(=O)Nc2ncccn2)cc1	0	0	0	0	0[10 µM]	0
C=CCNC(=O)c1cc([N+](=O)[O-])cc2c(=O)[nH]c(Nc3ccc(Cl)c(Cl)c3)nc12	0	-	0	-	0	0
CN(CC1CCCO1)S(=O)(=O)c1ccc(C(=O)Nc2nccs2)cc1 (stereo not given)	0	0[9.22 µM]	-	-	0[10 µM]	-
CN(C)C(=O)c1ccc(-c2ccc3ncnc(NCc4cccs4)c3c2)cc1	0	-	?	-	0	-
O=C(CCc1ccccc1)NC(NC(=S)Nc1cccc(Cl)c1)C(Cl)(Cl)Cl (stereo not given)	0	0	?	-118.9	0[10 µM]	0
CCCCCCC(=O)N/N=C/Cc1ccccc1	0	0	12.6µM	?	0	0
COc1ccc(C)cc1NC(=O)CN(c1ccc(F)cc1)S(C)(=O)=O	0	0	0	-94	0	0
CC(=O)O[C@H]1CC[C@]2(C)C(=CC[C@H]3[C@H]4C[C@H]5O[C@]6(CC[C@H](C)CN6)[C@H](C)[C@@H]5[C@]4(C)CC[C@@H]32)C1	0[14.2 µM]	-	0[13.5 µM]	-	0[10 µM]	0
CCN1C(=O)S/C(=C\c2ccc(N3CCOCC3)cc2C)C1=O	-	0	0	0	0	-
CCC(=O)N1CCc2cc(Br)cc(S(=O)(=O)N(C)c3ccc(OC)cc3OC)c21	0	0	0	-	0	-
O=C(NNC(=O)c1sc2ccccc2c1Cl)Nc1ccc(Cl)cc1	0	0	8.9µM	0	0	0
O=C(CNC(=O)c1ccccc1O)N/N=C/c1cc(Br)ccc1OC(=O)/C=C/c1ccco1	0	2.5µM	?	-	0	-
COc1ccccc1NC(=S)Nc1cccc2cnccc12	0	0	25µM	0	0[10 µM]	0
N#CC(=C1CCCC1)c1nc(-c2ccccc2O)cs1	0	0	25µM	?	0[10 µM]	?
CCOc1ccc2ccccc2c1C(=O)Nc1cc(=O)n(C)c(=O)n1C	0	0	0	0	0[10 µM]	0
COc1cc(CN(C)CC(=O)c2[nH]c(C)c(C(C)=O)c2C)ccc1OC(F)F	0	0	3.5µM	0	0[10 µM]	0
O=c1c2ccccc2n2c(-c3ccc(F)cc3)nnc2n1Cc1ccccc1	0	0	?	-101.6	-	0
Clc1cc(Cl)c(OCC#CI)cc1Cl	-	0	-	-	0	-
CC(NC(=O)c1ccccc1)(C(=O)O)C(=O)O	0[14.2 µM]	-	0[13.5 µM]	-	0[10 µM]	0
COc1ccc(C(=O)N2CCC3(CCCN(c4cccc(-c5ccccc5)c4)C3)CC2)cc1	0	-	22.4µM	-	0	0
C(=N\n1cnc2ccccc21)/c1cccnc1	0	0	0	0	0	0
SMILES	GoLoco inh red	HttQ103 aggreg	ALDH1A1 inh	PNC assembly inh	HTT ATP protect	HPGD block
CCCCCCCCC(=O)Nc1cc(C)ccc1OC	0	0	0	-100	0[10 µM]	0
CCN(CC(=O)Nc1ccc(C)c(F)c1)CC(=O)NC(C)C	0	0	3.2µM	-	0	-
CCOc1ccc(NC(=O)CC2C(=O)N(CC)C(=S)N2NC(=O)c2ccncc2)cc1 (stereo not given)	0	0[9.22 µM]	-	-	0[10 µM]	-
O=C(Nc1ccc(-c2cn3ccccc3n2)cc1)c1ccco1	0	0	0	?	-	0
CCC(=O)OC1CCC2C3CCc4cc(O)ccc4C3CC[C@]12C (stereo not given in full)	0	-	0	-	-	0
Cc1ccc(N2CN=c3s/c(=C\c4cccnc4)c(=O)n3C2)cc1	0	10µM	0	0	0	0
CCCc1cc(C(=O)Nc2sc3c(c2C#N)CCC3)no1	0	0	11µM	0	0[10 µM]	28µM
CCOC(=O)N1CCC2(CC1)C(C#N)=C(N)Oc1n[nH]c(CSc3ccc(C)cc3)c12	0	0	0	0	0[10 µM]	0
COc1ccc(NC2=C(Cl)C(=O)N(CCc3ccccc3)C2=O)cc1	0	0	0	?	0[10 µM]	0
COc1ccc(/C=C/C(=O)c2ccc(Cl)s2)cc1O	0	0	?	0	0	?
